From PubChem BioAssay AID1159580 (chemical genetic matrix, 2015)
Several values for one entry are separate records, joined by “and”; a condition that tells them apart may be missing. Equal entries are not always repeated. The campaign covered roughly 5,500 compounds. About 2,000 (36%) were called active. Not shown: some 18% with an inconclusive outcome. Cut-off read from the data, not from the text of the source: active = normalized growth mostly below about 0.91 (no sharp cut-off); inconclusive = no clear call, values can overlap the other calls; inactive = mostly above about 0.92. This is one part of the list.

Experiment: chemical genetic growth profiling, strain panel (AID 1159580);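 note: tested at 20 µM; growth read once vehicle control cultures reached saturation at 30 °C; 1 = growth at the plate median or of vehicle wells; lower values mean less growth of the strain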
Settings: S. cerevisiae deletion strains, growth OD

Measured: normalized growth

Cc1ccc(S(=O)(=O)NC(=O)NN2CC3CCCC3C2)cc1 (configuration not stated)
inactive: locus YAL013W, strain DEP1, active compounds read low 1.01 | locus YAL021C, strain ccr4, active compounds read low 0.996 | locus YAL026C, strain drs2, active compounds read low 0.979 | locus YAL030W, strain snc1, active compounds read low 0.982 | locus YBL061C, strain skt5, active compounds read low 0.981 | locus YBR009C, strain hhf1, active compounds read low 0.976 | locus YBR021W, strain FUR4, active compounds read low 1.01 | locus YBR023C, strain chs3, active compounds read low 0.973 | locus YBR171W, strain sec66, active compounds read low 0.995 | locus YBR229C, strain ROT2, active compounds read low 1.01 | locus YBR231C, strain swc5, active compounds read low 0.984 | locus YBR279W, strain paf1, active compounds read low 0.987 | locus YCL011C, strain gbp2, active compounds read low 0.961 | locus YCL016C, strain dcc1, active compounds read low 0.98 | locus YCL029C, strain bik1, active compounds read low 1.01 | locus YCL069W, strain vba3, active compounds read low 0.993 | locus YCR088W, strain abp1, active compounds read low 0.972 | locus YDL005C, strain med2, active compounds read low 0.98 | locus YDL035C, strain GPR1, active compounds read low 0.946 | locus YDL040C, strain nat1, active compounds read low 0.984 | locus YDL074C, strain BRE1, active compounds read low 1.01 | locus YDL101C, strain DUN1, active compounds read low 1.02 | locus YDL134C, strain PPH21, active compounds read low 0.962 | locus YDL185W, strain tfp1, active compounds read low 1.02 | locus YDL192W, strain arf1, active compounds read low 1.01 | locus YDR001C, strain nth1, active compounds read low 0.968 | locus YDR069C, strain doa4, active compounds read low 0.99 | locus YDR101C, strain arx1, active compounds read low 1 | locus YDR137W, strain rgp1, active compounds read low 0.89 | locus YDR159W, strain sac3, active compounds read low 0.991 | locus YDR162C, strain NBP2, active compounds read low 0.994 | locus YDR195W, strain ref2 0.975 | locus YDR297W, strain sur2, active compounds read low 0.975 | locus YDR318W, strain mcm21, active compounds read low 1.01 | locus YDR334W, strain swr1, active compounds read low 0.959 | locus YDR335W, strain msn5, active compounds read low 0.979 | locus YDR388W, active compounds read low 1.01 | locus YDR392W, strain spt3, active compounds read low 0.974 | locus YDR502C, strain sam2, active compounds read low 0.997 | locus YEL003W, strain gim4, active compounds read low 0.968 | locus YEL037C, strain rad23, active compounds read low 0.986 | locus YEL061C, strain CIN8 (second series), active compounds read low 0.955 | locus YEL061C, strain CIN8, active compounds read low 1 | locus YER015W, strain faa2, active compounds read low 0.975 | locus YER016W, strain bim1, active compounds read low 0.995 | locus YER110C, active compounds read low 1.02 | locus YER111C, strain swi4, active compounds read low 0.972 | locus YER155C, strain BEM2 (second series), active compounds read low 0.977 | locus YER155C, strain BEM2, active compounds read low 1 | locus YER167W, strain BCK2, active compounds read low 1 | locus YFR010W, strain ubp6, active compounds read low 0.986 | locus YGL078C, strain dbp3, active compounds read low 1.01 | locus YGL086W, strain mad1, active compounds read low 0.984 | locus YGL167C, strain pmr1, active compounds read low 0.982 | locus YGL173C, strain kem1, active compounds read low 1 | locus YGL227W, strain vid30, active compounds read low 0.969 | locus YGL240W, strain doc1, active compounds read low 0.969 | locus YGL248W, strain PDE1, active compounds read low 0.995 | locus YGL253W, strain hxk2, active compounds read low 0.987 | locus YGR135W, strain pre9, active compounds read low 1.03 | locus YGR229C, strain SMI1, active compounds read low 1.01 | locus YGR252W, strain gcn5, active compounds read low 1.05 | locus YHR013C, strain ard1, active compounds read low 0.967 | locus YHR027C, strain rpn1, active compounds read low 0.983 | locus YHR030C, strain SLT2, active compounds read low 1 and 0.961 | locus YHR079C, strain IRE1 (second series), active compounds read low 1.01 | locus YHR079C, strain IRE1, active compounds read low 0.966 | locus YHR094C, strain hxt1, active compounds read low 1.01 | locus YHR129C, strain ARP1, active compounds read low 0.992 | locus YHR142W, strain chs7, active compounds read low 0.98 | locus YHR200W, strain rpn10, active compounds read low 1.01 | locus YIL066C, strain RNR3, active compounds read low 1 | locus YIL073C, strain SPO22, active compounds read low 1.05 | locus YIL125W, strain kgd1, active compounds read low 1.01 | locus YIR030C, strain dcg1, active compounds read low 1.03 | locus YJL092W, strain hpr5, active compounds read low 0.954 | locus YJL095W, strain BCK1 (second series), active compounds read low 0.973 | locus YJL095W, strain BCK1, active compounds read low 1.02 and 0.973 | locus YJL115W, strain asf1, active compounds read low 0.945 | locus YJL129C, strain trk1, active compounds read low 0.954 | locus YJL134W, strain LCB3, active compounds read low 1 | locus YJL154C, strain vps35, active compounds read low 0.97 | locus YJL164C, strain tpk1, active compounds read low 0.97 | locus YJL166W, strain qcr8, active compounds read low 0.981 | locus YJL168C, strain set2, active compounds read low 1.01 | locus YJL187C, strain SWE1 (second series), active compounds read low 1 | locus YJL187C, strain SWE1, active compounds read low 0.989
